According to PubChem BioAssay:
“And” between values parts separate entries of the source, which are not always exact repeats. Equal entries are not always repeated. A number with no mark means an inactive call. This is one part of the list. The source made the active and inactive calls.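 How the source made its calls, unless noted: active means mean inhibition above 46.68%, the untreated control wells mean plus 3 SD; inactive means the rest.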

Columns and labels:
[1] = target: Nuclear receptor coactivator 1 (Homo sapiens) (UniProt Q15788); assay: SRC1 coactivator transcriptional activity inhibitors, confirmation, cell-based, luminescence, quadruplicate (AID 588820); conditions: HEK293 GAL4-SRC1 luciferase reporter, at 3.6 µM, hits give high values;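 further: 0% = DMSO wells and 100% = gossypol 36 µM treated wells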
Nuclear receptor coactivator 1 (Homo sapiens), sequence (Q15788 whole entry, looked up, the tested form may be a part): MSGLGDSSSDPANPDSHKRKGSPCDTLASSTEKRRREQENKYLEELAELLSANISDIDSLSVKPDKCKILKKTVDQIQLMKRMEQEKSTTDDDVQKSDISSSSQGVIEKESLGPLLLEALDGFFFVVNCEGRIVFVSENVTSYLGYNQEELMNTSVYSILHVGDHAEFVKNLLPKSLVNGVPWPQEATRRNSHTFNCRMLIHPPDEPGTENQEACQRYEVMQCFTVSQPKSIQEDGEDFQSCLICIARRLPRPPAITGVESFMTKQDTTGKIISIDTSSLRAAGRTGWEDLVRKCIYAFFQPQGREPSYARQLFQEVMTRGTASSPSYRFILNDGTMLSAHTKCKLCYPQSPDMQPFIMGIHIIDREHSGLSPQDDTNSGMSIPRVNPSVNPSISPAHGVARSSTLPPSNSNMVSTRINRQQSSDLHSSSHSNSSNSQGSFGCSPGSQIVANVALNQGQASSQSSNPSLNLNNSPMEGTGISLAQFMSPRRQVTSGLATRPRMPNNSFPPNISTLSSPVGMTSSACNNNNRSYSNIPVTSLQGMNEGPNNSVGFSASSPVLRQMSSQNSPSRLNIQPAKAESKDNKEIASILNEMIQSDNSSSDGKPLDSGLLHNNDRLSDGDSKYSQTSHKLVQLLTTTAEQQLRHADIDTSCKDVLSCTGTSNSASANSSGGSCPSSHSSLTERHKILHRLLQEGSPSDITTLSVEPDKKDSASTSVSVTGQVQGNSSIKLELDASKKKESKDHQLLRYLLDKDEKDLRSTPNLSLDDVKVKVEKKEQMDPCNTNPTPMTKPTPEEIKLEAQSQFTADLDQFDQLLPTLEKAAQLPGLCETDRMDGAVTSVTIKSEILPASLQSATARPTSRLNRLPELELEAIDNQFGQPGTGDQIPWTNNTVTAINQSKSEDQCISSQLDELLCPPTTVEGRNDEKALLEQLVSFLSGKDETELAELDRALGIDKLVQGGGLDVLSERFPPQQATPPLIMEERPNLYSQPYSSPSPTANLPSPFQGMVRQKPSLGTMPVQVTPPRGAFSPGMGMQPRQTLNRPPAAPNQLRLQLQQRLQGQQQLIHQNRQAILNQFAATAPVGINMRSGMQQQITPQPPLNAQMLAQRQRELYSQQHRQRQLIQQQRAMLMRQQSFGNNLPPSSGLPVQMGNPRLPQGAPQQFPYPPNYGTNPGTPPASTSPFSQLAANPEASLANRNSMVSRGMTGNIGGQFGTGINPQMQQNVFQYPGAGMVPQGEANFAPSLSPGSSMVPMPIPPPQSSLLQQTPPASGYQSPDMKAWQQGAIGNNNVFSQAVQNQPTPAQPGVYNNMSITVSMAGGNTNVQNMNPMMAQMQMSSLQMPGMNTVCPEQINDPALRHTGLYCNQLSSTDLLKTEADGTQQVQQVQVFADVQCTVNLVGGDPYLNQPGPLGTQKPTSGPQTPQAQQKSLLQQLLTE

[2] = VP16 transactivation inhibitors, counter-screen for SRC1 inhibitor project, cell-based, luminescence, high throughput (AID 588824; in the data active means inhibition above about 25%); conditions: cell-based VP16 transactivation luciferase luminescence; at 3.6 µM; hits give high values
[3] = StAR promoter reporter inhibitors, counter-screen for LRH-1 inverse agonist project, cell-based, luminescence, high throughput (AID 651611; in the data active means inhibition above about 28%); conditions: StAR promoter luciferase reporter counterscreen, at 3.6 µM, hits give high values
[4] = target: Nuclear receptor subfamily 5 group A member 2 (Homo sapiens) (UniProt O00482); assay: LRH-1 (NR5A2) inverse agonists, retest, confirmation, cell-based, luminescence (AID 651613; in the data active means inhibition above about 42%;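 further: HEK293T cells co-transfected with LRH-1 and StAR promoter luciferase reporter; 0% = vehicle wells and 100% = parental cells lacking receptor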); conditions: cell-based LRH-1 luciferase reporter, inverse agonism; at 3.6 µM; hits give high values
Nuclear receptor subfamily 5 group A member 2 (Homo sapiens), sequence (O00482 whole entry, looked up): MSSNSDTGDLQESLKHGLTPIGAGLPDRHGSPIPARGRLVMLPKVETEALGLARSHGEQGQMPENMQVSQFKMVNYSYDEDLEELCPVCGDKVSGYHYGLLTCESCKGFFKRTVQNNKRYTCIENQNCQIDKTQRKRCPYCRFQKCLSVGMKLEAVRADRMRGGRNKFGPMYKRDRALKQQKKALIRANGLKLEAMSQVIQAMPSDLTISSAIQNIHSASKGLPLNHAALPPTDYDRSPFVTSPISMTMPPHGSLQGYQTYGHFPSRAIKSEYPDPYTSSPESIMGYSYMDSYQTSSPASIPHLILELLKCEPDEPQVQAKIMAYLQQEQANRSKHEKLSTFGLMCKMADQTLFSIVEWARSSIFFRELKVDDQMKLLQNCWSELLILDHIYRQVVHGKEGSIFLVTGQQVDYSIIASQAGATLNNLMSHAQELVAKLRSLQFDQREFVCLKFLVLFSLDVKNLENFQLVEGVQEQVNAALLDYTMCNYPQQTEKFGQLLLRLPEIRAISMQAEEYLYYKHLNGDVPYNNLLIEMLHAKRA

[5] = target: Steroidogenic factor 1 (Homo sapiens) (UniProt Q13285); assay: SF1 (NR5A1) inverse agonists, counter-screen for LRH-1 inverse agonist project, cell-based, luminescence, high throughput (AID 651614; in the data active means inhibition above about 44%;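 further: cells cotransfected with StAR promoter reporter and SF1 expression vector; 0% = vehicle on cells with receptor and 100% = vehicle on cells lacking receptor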); conditions: cell-based SF1 luciferase reporter, at 3.6 µM, hits give high values
Steroidogenic factor 1 (Homo sapiens), sequence (Q13285 whole entry, looked up, the tested form may be a part): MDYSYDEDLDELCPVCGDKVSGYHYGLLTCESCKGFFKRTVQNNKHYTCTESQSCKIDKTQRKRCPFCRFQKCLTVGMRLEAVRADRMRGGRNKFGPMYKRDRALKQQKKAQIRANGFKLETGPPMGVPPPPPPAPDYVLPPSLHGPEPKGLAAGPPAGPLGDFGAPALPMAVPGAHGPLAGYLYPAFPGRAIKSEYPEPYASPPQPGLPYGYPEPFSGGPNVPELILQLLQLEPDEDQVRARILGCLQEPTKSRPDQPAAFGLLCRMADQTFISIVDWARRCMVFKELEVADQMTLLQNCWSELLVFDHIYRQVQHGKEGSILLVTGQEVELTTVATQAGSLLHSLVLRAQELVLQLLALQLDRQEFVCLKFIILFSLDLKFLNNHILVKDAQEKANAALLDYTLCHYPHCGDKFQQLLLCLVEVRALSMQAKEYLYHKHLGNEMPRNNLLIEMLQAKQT

[6] = VP16 transactivation reporter inhibitors, counter-screen for LRH-1 inverse agonist project, cell-based, luminescence, high throughput (AID 651615; in the data active means inhibition above about 33%); conditions: Gal4-VP16 luciferase reporter cells, at 3.6 µM, hits give high values
[7] = system: transactivating tegument protein VP16 (Human herpesvirus 1); assay: VP16 transactivation reporter inhibitors, counter-screen for SRC2 inhibitor project, cell-based, luminescence, single concentration (AID 652007; in the data active means inhibition above about 36%); conditions: cell-based VP16 transactivation luciferase reporter, at 8.9 µM, hits give high values
[8] = target: Nuclear receptor coactivator 2 (Homo sapiens) (UniProt Q15596); assay: SRC2 coactivator transcriptional activity inhibitors, confirmation, cell-based, luminescence, HEK293, triplicate (AID 652008;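 active means mean inhibition above 46.5%, the solvent-only control mean plus 3 SD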;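 further: 0% = DMSO-treated cells and 100% = Gossypol at 36 µM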); conditions: HEK293 GAL4-SRC2 luciferase reporter, at 8.9 µM, hits give high values
Nuclear receptor coactivator 2 (Homo sapiens), sequence (Q15596 whole entry, looked up, the tested form may be a part): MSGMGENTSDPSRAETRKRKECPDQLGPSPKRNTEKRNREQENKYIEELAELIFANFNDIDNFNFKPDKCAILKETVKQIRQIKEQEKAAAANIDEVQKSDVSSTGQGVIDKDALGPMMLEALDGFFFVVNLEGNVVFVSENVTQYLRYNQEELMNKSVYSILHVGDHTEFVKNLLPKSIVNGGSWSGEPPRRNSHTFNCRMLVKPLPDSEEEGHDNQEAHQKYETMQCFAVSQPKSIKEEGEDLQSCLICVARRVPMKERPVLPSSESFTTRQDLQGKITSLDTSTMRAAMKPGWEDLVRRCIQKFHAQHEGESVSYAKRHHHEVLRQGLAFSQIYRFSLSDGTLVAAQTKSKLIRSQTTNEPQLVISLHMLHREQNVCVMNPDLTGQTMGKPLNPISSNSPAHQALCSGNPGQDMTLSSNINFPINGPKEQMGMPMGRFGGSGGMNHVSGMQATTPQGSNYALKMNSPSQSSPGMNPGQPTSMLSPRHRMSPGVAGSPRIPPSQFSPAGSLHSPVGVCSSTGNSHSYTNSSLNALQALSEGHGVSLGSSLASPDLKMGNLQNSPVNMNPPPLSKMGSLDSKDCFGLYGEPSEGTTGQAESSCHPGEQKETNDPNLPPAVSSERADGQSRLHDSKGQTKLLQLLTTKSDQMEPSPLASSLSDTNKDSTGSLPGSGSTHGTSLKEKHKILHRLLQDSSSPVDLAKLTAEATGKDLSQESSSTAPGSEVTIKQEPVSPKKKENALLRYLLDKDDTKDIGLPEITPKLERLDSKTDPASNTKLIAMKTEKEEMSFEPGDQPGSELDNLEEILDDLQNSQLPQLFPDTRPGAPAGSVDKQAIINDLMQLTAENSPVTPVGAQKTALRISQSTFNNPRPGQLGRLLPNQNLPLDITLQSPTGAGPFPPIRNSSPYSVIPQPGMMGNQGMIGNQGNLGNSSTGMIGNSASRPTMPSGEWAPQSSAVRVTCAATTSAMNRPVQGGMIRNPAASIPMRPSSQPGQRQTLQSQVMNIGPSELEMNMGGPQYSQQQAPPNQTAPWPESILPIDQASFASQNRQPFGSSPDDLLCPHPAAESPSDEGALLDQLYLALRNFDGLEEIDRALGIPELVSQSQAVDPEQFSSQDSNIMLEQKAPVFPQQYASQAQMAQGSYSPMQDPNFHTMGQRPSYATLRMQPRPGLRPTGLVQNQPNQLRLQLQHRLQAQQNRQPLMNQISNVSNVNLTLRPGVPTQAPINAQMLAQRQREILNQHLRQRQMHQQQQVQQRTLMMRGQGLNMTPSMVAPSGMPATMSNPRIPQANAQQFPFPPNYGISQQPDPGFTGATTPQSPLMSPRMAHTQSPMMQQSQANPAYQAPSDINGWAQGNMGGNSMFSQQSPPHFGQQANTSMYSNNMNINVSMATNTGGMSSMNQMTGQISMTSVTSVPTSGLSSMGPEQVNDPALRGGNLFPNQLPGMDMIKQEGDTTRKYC

[9] = growth loss of phage-infected RecBCD+ E. coli, confirmation, RecBCD inhibitor project, absorbance, E. coli V66, T4 gene 2 phage (AID 651982;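 active means mean inhibition over triplicates exceeding the hit threshold derived in the original primary screen, cut at about 11% in these data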); conditions: E. coli V66 + T4 2- phage, growth OD; at 11.9 µM; hits give high values
[10] = E. coli viability inhibition, counter-screen for RecBCD inhibitor project, absorbance, high throughput (AID 651983; in the data active means inhibition above about 20%;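 further: E. coli strain V66 grown with compound alone and no phage infection; 0% = bacteria with DMSO vehicle only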); conditions: absorbance (OD) growth, at 11.9 µM, hits give high values
[11] = growth loss of phage-infected AddAB-carrying E. coli, confirmation, counter-screen for RecBCD inhibitor project, absorbance, E. coli V3065, T4 phage (AID 651984;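 active means mean inhibition above the solvent-only control wells' mean plus 3 SD, cut at about 22% in these data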;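 further: higher means less bacterial growth from phage killing when AddAB is blocked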); conditions: E. coli expressing H. pylori AddAB + T4 phage, OD growth; at 11.9 µM; hits give high values; gene 2 mutant T4, recBCD-deleted host
[12] = target: Oxysterols receptor LXR-beta (Homo sapiens) (UniProt P55055); assay: LXR agonists, Gal4 luciferase reporter, confirmation, counter-screen for hcDAF-12 agonist project, cell-based, luminescence, HEK293, H. contortus campaign (AID 743027;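 active means mean percent activation of the reporter above a cutoff set as the average over tested compounds plus their standard deviation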); conditions: HEK293 Gal4-LXR tk-luc reporter, 24 h, at 6.8 µM, hits give high values, normalized: DMSO 0%, positive control 100%
Oxysterols receptor LXR-beta (Homo sapiens), sequence (P55055 whole entry, looked up, the tested form may be a part): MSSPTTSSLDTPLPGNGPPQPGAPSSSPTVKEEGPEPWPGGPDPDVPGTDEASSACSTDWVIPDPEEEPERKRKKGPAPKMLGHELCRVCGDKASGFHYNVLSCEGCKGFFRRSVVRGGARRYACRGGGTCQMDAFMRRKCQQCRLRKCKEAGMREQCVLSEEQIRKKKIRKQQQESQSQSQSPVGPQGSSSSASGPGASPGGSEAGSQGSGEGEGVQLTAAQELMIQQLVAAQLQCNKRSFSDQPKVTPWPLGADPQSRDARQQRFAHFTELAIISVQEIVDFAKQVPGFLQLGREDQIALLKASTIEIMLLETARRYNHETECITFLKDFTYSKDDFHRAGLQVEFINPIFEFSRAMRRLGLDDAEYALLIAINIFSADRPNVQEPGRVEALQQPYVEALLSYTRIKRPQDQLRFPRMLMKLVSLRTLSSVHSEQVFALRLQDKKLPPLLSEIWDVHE

[13] = system: Nuclear hormone receptor DAF-12 (Haemonchus contortus); assay: H. contortus DAF-12 receptor agonists, confirmation, cell-based, luminescence, HEK293, lit1-tk-luc, triplicate (AID 743032;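 active means mean activation across triplicate tests above the threshold derived from the earlier primary screen, cut at about 5.5% in these data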;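 further: 0% = DMSO only wells and 100% = 3 µM Δ7-dafachronic acid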); conditions: HEK293 hcDAF-12 lit1-tk-luc reporter, at 6.8 µM, hits give high values, % of Δ7-dafachronic acid response

## O=C(CSc1nnnn1C1CC2CCC1C2)Nc1ccnc2ccccc12 (centres undefined)
[1]
  inhibition: -14.4%
[2]
  inhibition: 44.7% (active)
[3]
  inhibition: 30% (active)
[4]
  inhibition: 61% (active)
[5]
  inhibition: 56.1% (active)
[6]
  inhibition: 59.1% (active)

## COc1ccc(S(=O)(=O)N2CCOCC2)cc1NC(=O)CCNC(=O)c1ccc(Br)cc1
[1]
  inhibition: 64.3% (active)
[2]
  inhibition: 61.1% (active)
[3]
  inhibition: 90.4% (active)
[4]
  inhibition: 100% (active)
[5]
  inhibition: 95% (active)
[6]
  inhibition: 67.4% (active)
[7]
  inhibition: 2.56%
[8]
  inhibition: 44.6%

## COc1cccc(N2CCN(c3c(C#N)c(C(F)(F)F)nn3C)CC2)c1
[1]
  inhibition: 48.8% (active)
[2]
  inhibition: 32.2% (active)
[7]
  inhibition: -6.45%
[8]
  inhibition: 41.6%

## O=S(=O)(Nc1ccc2c(c1)OCCO2)c1cccc2nsnc12
[1]
  inhibition: 7.42%
[2]
  inhibition: -8.28%
[7]
  inhibition: -9.03%
[8]
  inhibition: 44%

## Cc1cc(NC(=O)Cc2ccccc2)c2ccccc2n1
[1]
  inhibition: 11.1%
[2]
  inhibition: 36.5% (active)
[7]
  inhibition: 9.96%
[8]
  inhibition: 24.6%

## CCOC(=O)C1CCN(C(=O)c2ccc(OCC(=O)Nc3cccc(C(F)(F)F)c3)c(OC)c2)CC1
[1]
  inhibition: 4.29%
[2]
  inhibition: 35.4% (active)
[7]
  inhibition: 24.1%
[8]
  inhibition: 45.3%

## NC(=S)NN=Cc1ccc(OC(=O)COc2cc(Cl)c(Cl)cc2Cl)cn1
[1]
  inhibition: 23.4%
[2]
  inhibition: 18.9%
[9]
  inhibition: 1.21%
[10]
  inhibition: 5.2%
[11]
  inhibition: 23.4% (active)

## O=C1CCC2S/C(=C/Nc3ccc(C(F)(F)F)cc3)C(=O)N12 (centres undefined)
[1]
  inhibition: 15.1%
[2]
  inhibition: 6.56%
[7]
  inhibition: 3.33%
[8]
  inhibition: 66.4% (active)

## Cc1ccc(-c2nnc(SCC(=O)Nc3ccccc3F)o2)cc1
[1]
  inhibition: -8.02%
[2]
  inhibition: 26.2% (active)
[7]
  inhibition: 19.4%
[8]
  inhibition: 60% (active)

## CN(C)CCNC(=O)c1ccc(Cl)c2cc3ccccc3nc12
[1]
  inhibition: 14.8%
[2]
  inhibition: 29.6% (active)
[3]
  inhibition: 70.1% (active)
[4]
  inhibition: 73.1% (active)
[5]
  inhibition: 67.4% (active)
[6]
  inhibition: 61% (active)
[12]
  activation: 0.85%
[13]
  activation: 8.92% (active)

## C=C1C(=O)C23CCC4C(C)(C(=O)OC)CCCC4(C)C2CCC1(O)C3 (centres undefined)
[1]
  inhibition: -0.73%
[2]
  inhibition: 53.7% (active)
[3]
  inhibition: 67.4% (active)
[4]
  inhibition: 70.5% (active)
[5]
  inhibition: 82.1% (active)
[6]
  inhibition: 74% (active)
[7]
  inhibition: 83.1% (active)
[8]
  inhibition: 98.2% (active)

## COc1ccc2c(=O)cc(-c3ccncc3)oc2c1OC
[1]
  inhibition: 43.9%
[2]
  inhibition: 19.3%
[7]
  inhibition: -15.8%
[8]
  inhibition: 41.5%

## Cc1ccc(OCC(=O)NC(=S)Nc2ccccn2)c(Br)c1
[1]
  inhibition: -49%
[2]
  inhibition: -39.2%
[7]
  inhibition: 20.5%
[8]
  inhibition: 37.7%

## C=C1C(=O)C23C(O)C1CCC2C12COC3(O)C(O)C1C(C)(C)CCC2O (centres undefined)
[1]
  inhibition: -16%
[2]
  inhibition: -9.14%
[7]
  inhibition: 2.43%
[8]
  inhibition: 25.9%

## Cc1nc2sc(C(N)=O)c(N)c2c(C)c1CC(=O)c1ccccc1
[1]
  inhibition: 35.5%
[2]
  inhibition: 5.05%
[7]
  inhibition: -52.2%
[8]
  inhibition: 19.1%

## Cc1ccc(Oc2ccc(C(=O)NCc3ccncc3)cc2)cc1
[1]
  inhibition: 2.24%
[2]
  inhibition: 23.4%
[3]
  inhibition: 10.2%
[4]
  inhibition: 76.8% (active)
[5]
  inhibition: 67.9% (active)
[6]
  inhibition: 52.9% (active)
[7]
  inhibition: 7.11%
[8]
  inhibition: 21.1%

## Cc1cc(Nc2cccc(Cl)c2)nc(NCc2ccccc2)n1
[1]
  inhibition: -6.91%
[2]
  inhibition: 12.4%
[7]
  inhibition: -3.2%
[8]
  inhibition: 13.1%

## O=C1c2c(O)ccc(O)c2C(=O)c2c(NCCNCCO)ccc(NCCNCCO)c21
[1]
  inhibition: -142% and -11.9%
[2]
  inhibition: 20.7% and 0.91%
[4]
  inhibition: 77.4% (active)
[5]
  inhibition: 56.3% (active)

## O=C(NCCc1cccc(Cl)c1)c1ccc(OC2CCN(Cc3ccccn3)CC2)cc1
[1]
  inhibition: -20.2%
[2]
  inhibition: -8.94%
[7]
  inhibition: 12.7%
[8]
  inhibition: 39.1%

## CCn1c(Oc2cccc(Br)c2)nc2c1c(=O)n(C)c(=O)n2C
[1]
  inhibition: 15.8%
[2]
  inhibition: 12.3%
[7]
  inhibition: -33.4%
[8]
  inhibition: 10.2%

## COc1ccccc1NS(=O)(=O)c1cccc(NC(=O)c2cncc(Br)c2)c1
[1]
  inhibition: 20%
[2]
  inhibition: 25.1%
[7]
  inhibition: 14.8%
[8]
  inhibition: 21%

## CC(=O)Nc1ccc(OCC(=O)Nc2ccc(Cl)c(S(=O)(=O)N3CCOCC3)c2)cc1
[1]
  inhibition: -7.7%
[2]
  inhibition: 27.7% (active)
[7]
  inhibition: -7.09%
[8]
  inhibition: 19.6%

## Cc1sc2ncnc(N3CCC(C(=O)N(C)CC(=O)Nc4cccc(F)c4)CC3)c2c1C
[1]
  inhibition: 33.5%
[2]
  inhibition: 22.7%
[7]
  inhibition: -11.2%
[8]
  inhibition: 25.1%

## COCCNC(=O)c1c[nH]c2ccc(S(=O)(=O)N3CCc4ccccc43)cc2c1=O
[1]
  inhibition: 43.8%
[2]
  inhibition: 29.5% (active)
[7]
  inhibition: 20.1%
[8]
  inhibition: 33.5%

## O=C(Nc1ccc2c(c1)OCCO2)c1[nH]c(C(F)(F)F)nc1-c1ccccc1
[1]
  inhibition: -3.74%
[2]
  inhibition: -15.6%
[7]
  inhibition: -38.1%
[8]
  inhibition: 49.1% (active)
